# Source: PubChem BioAssay (Tox21)
# Unmarked numbers belong to inactive results. Inconclusive results are not listed. A call without a number means that no potency is given here. Active and inactive are the calls of the source. Unless noted, calls come from the whole dose curve.
# What was measured:
# [1] = Nuclear factor erythroid 2-related factor 2/antioxidant responsive element (Nrf2/ARE) small molecule agonists: qHTS cell viability counter screen in human keratinocytes (AID 1919968; active = well fitted curve in the direction sought with a large enough effect in the repeat runs; an effect the other way counts as inactive or inconclusive; note: nearly all actives have a fitted effect of over 55% in size; note: potency is the fitted concentration of half-maximal effect)
# In short: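 Parallel cytotoxicity read: KeratinoSens HaCaT cells, compound treatment 23 h, viability by CellTiter-Fluor fluorescence 1 h post-reagent.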
# [2] = Nuclear factor erythroid 2-related factor 2/antioxidant responsive element (Nrf2/ARE) small molecule agonists: luciferase reporter gene qHTS assay in human keratinocytes (AID 1919969); note: nearly all actives have a fitted effect of over 35% in size; note: potency is the fitted concentration of half-maximal effect
# [3] = target: Gonadotropin-releasing hormone receptor (Homo sapiens) (UniProt P30968); experiment: Human gonadotropin-releasing hormone receptor (GnRHR) small molecule agonists, calcium flux assay in GnRHR-HEK293 cells (AID 1920063); note: nearly all actives have a fitted effect of over 35% in size; note: potency is the fitted concentration of half-maximal effect
# Gonadotropin-releasing hormone receptor (Homo sapiens), sequence (P30968 whole entry, looked up): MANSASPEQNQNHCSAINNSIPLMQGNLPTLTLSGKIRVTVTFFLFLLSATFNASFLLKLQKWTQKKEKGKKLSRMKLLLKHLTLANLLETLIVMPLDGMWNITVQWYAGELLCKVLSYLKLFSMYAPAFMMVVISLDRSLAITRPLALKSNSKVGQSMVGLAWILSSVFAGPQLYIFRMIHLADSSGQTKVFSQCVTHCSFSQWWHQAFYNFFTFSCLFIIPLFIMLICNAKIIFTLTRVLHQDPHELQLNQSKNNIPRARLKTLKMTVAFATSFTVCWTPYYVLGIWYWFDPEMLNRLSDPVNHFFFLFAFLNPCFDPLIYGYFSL
# In short: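 Calcium flux, agonist mode, human GnRHR stably integrated in HEK293; dye 1 h at 37 C before compound; Ex/Em=480/540 kinetic read, 3 min; 15 concentrations, triplicate.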
# [4] = target: KiSS-1 receptor (Homo sapiens) (UniProt Q969F8); experiment: Human kisspeptin (KISS1R) small molecule agonists, calcium flux assay in KISS1R-HEK293 cells (AID 1920064; active = well fitted curve in the direction sought with a large enough effect in the repeat runs; an effect the other way counts as inactive or inconclusive; note: potency is the fitted concentration of half-maximal effect)
# KiSS-1 receptor (Homo sapiens), sequence (Q969F8 whole entry, looked up): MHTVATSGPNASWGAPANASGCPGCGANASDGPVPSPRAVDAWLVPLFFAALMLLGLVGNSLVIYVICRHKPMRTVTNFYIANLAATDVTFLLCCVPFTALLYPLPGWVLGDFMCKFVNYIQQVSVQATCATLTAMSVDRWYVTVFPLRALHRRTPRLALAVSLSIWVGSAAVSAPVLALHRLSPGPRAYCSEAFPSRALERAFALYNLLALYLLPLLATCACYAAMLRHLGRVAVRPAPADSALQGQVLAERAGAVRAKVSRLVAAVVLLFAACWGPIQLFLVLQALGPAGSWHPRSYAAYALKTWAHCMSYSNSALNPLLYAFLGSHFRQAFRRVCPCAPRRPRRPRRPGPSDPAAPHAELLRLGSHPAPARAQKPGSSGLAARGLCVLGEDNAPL
# In short: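 Triplicate 15-concentration series were applied to dye-loaded human KISS1R HEK293 cells, and agonist-evoked calcium fluorescence was captured for 3 min.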
# [5] = G protein-coupled receptor (GPCR) small molecule agonists, calcium flux assay: HEK293 wild type cell line counter screen (AID 1920065); note: potency is the fitted concentration of half-maximal effect
# In short: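 Non-specific calcium responders were flagged by adding DMSO-dissolved compounds to dye-loaded cells and reading 480/540 nm fluorescence each second for 3 min; ATP served as positive control.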
# [6] = p53 small molecule agonists, cell-based qHTS assay with human liver microsomes (AID 1963577);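 note: p53 response element beta-lactamase reporter cells with liver microsomes plus NADPH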
# In short: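 Reporter activation was measured by LiveBLAzer fluorescence intensity in p53RE-bla cells, which had been exposed to compounds for 16 h at 37 C alongside 0.5 mg/mL human liver microsomes and 0.5 mg/mL NADPH (final concentrations).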
# [7] = p53 small molecule agonists, cell-based qHTS assay with rat liver microsomes (AID 1963578)
# In short: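 Compound in DMSO added to p53RE-bla cells 5 h post-plating; rat microsomes/NADPH 0.5 mg/mL final; 16 h, 37 C; LiveBLAzer 2 h RT.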
# [8] = p53 small molecule agonists, cell-based qHTS assay with human liver microsomes: qHTS cell viability counter screen (AID 1963579); note: nearly all actives have a fitted effect of over 45% in size; note: potency is the fitted concentration of half-maximal effect
# In short: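 HLM-supplemented (0.5 mg/mL final) and NADPH-supplemented (0.5 mg/mL final) p53RE-bla cultures, 4,000 cells per well, were dosed with compounds in DMSO for 16 h at 37 C; luminescent ATP detection (CellTiter-Glo, 30 min, room temperature) quantified surviving cells.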
# [9] = p53 small molecule agonists, cell-based qHTS assay with rat liver microsomes: qHTS cell viability counter screen (AID 1963580); note: nearly all actives have a fitted effect of over 45% in size; note: potency is the fitted concentration of half-maximal effect
# In short: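 Cytotoxicity counter screen: intracellular ATP read by CellTiter-Glo luminescence in the p53 reporter wells. HCT-116 p53RE-bla cells were treated for 16 h at 37 C alongside rat liver microsomes and NADPH, each 0.5 mg/mL final.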
# [10] = p53 small molecule agonists, cell-based qHTS assay: qHTS cell viability counter screen (AID 1963581); note: nearly all actives have a fitted effect of over 45% in size; note: potency is the fitted concentration of half-maximal effect
# In short: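 Multiplexed with the reporter read, a CellTiter-Glo step (30 min, room temperature) gauges ATP-based viability of HCT-116 p53RE-bla cells after 16 h compound incubation at 37 C.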
# [11] = p53 small molecule agonists, cell-based qHTS assay (AID 1963582; active = well fitted activation curve with a large enough effect in the signal ratio in the repeat runs, not every such curve was filed as active; the % refers to the signal ratio)
# In short: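 Beta-lactamase reporter cells (p53RE-bla) treated with compounds for 16 h at 37 C; FRET substrate, 2 h, room temperature; fluorescence intensity.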
# [12] = cAMP Responsive Elements (CRE) small molecule agonists, cell-based qHTS assay (AID 1963590)
# In short: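 Quantitative HTS for CRE agonists: HEK 293T CRE-bla cells, overnight plating, 3 h compound incubation at 37 C/5% CO2, then 2 h room-temperature LiveBLAzer B/G FRET substrate loading.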
# [13] = cAMP Responsive Elements (CRE) small molecule antagonists, cell-based qHTS assay (AID 1963591; active = well fitted inhibition curve with a large enough effect in the signal ratio in the repeat runs, not every such curve was filed as active; the % refers to the signal ratio)
# In short: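 Fluorescence intensity from cleaved LiveBLAzer B/G substrate (2 h, room temperature) quantified CRE-bla activity in HEK 293T cells exposed 3 h to compound with 0.25 uM final NKH477.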
# [14] = target: Beta-2 adrenergic receptor (Homo sapiens) (UniProt P07550); experiment: Adrenergic beta2 receptor (ADRB2) small molecule antagonists, cell-based qHTS assay (AID 1963592); note: nearly all actives have a fitted effect of over 50% in size; note: potency is the fitted concentration of half-maximal effect; for activity change, negative = inhibition: series mostly up to about 92 µM
# Beta-2 adrenergic receptor (Homo sapiens), sequence (P07550 whole entry, looked up): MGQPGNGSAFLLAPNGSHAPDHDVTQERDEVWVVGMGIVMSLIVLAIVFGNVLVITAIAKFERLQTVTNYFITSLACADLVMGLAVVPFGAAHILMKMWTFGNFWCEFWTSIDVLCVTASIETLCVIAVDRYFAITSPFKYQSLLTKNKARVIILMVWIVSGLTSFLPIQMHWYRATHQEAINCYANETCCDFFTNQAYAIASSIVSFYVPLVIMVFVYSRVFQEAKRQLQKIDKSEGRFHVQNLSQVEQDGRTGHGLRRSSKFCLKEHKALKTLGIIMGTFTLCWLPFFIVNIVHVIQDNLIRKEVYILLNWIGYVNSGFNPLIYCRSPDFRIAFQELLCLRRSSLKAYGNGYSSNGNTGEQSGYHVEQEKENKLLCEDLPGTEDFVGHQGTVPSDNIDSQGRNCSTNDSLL
# In short: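 Assay format: CHO-ADRB2 cells, 18-20hr seeding at 37C/5% CO2, then compound plus 1nM isoproterenol agonist mix for 0.5hr RT. Homogeneous time-resolved fluorescence cAMP detection after 1hr, expressed as 665/615 nm ratio.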
# [15] = target: D(2) dopamine receptor (Homo sapiens) (UniProt P14416); experiment: Dopamine D2 receptor (DRD2) small molecule agonists, cell-based qHTS assay (AID 1963594); note: nearly all actives have a fitted effect of over 35% in size
# D(2) dopamine receptor (Homo sapiens), sequence (P14416 whole entry, looked up): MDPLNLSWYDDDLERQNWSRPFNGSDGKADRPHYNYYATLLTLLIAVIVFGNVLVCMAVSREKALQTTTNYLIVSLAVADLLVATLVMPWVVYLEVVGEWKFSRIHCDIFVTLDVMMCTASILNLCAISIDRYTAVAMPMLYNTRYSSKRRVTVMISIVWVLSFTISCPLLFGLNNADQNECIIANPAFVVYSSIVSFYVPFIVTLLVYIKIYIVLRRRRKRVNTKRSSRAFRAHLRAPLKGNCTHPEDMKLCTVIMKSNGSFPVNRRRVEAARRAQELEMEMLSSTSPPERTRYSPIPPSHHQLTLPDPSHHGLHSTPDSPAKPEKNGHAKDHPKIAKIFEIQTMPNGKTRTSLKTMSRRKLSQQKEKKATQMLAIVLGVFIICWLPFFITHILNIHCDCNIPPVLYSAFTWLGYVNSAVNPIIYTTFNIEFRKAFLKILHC
# In short: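 cAMP accumulation in DRD2-HEK293 cells measured by HTRF after 1 h detection; compounds added 10 min before NKH477 (200nM […]) forskolin-analogue stimulation, 30 min at room temperature, with Ro20-1724 present at 0.1 mM final.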
# [16] = target: D(2) dopamine receptor (Homo sapiens) (UniProt P14416); experiment: Dopamine D2 receptor (DRD2) small molecule antagonists, cell-based qHTS assay (AID 1963595; active = well fitted inhibition curve with a large enough effect in the signal ratio in the repeat runs, with a control signal flat; the % refers to the signal ratio; note: potency is the fitted concentration of half-maximal effect)
# In short: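 Antagonism was scored as restored cAMP in HEK293-DRD2 cells. These cells were stimulated with 200 nM NKH477 and 12 nM quinpirole for 30 min at room temperature, in the presence of 0.1 mM Ro20-1724.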
# [17] = target: 5-hydroxytryptamine receptor 2A (Homo sapiens) (UniProt P28223); experiment: 5-hydroxytryptamine receptor 2A (HTR2A) small molecule antagonists, cell-based qHTS assay (AID 1963586); note: nearly all actives have a fitted effect of over 45% in size; note: potency is the fitted concentration of half-maximal effect
# 5-hydroxytryptamine receptor 2A (Homo sapiens), sequence (P28223 whole entry, looked up): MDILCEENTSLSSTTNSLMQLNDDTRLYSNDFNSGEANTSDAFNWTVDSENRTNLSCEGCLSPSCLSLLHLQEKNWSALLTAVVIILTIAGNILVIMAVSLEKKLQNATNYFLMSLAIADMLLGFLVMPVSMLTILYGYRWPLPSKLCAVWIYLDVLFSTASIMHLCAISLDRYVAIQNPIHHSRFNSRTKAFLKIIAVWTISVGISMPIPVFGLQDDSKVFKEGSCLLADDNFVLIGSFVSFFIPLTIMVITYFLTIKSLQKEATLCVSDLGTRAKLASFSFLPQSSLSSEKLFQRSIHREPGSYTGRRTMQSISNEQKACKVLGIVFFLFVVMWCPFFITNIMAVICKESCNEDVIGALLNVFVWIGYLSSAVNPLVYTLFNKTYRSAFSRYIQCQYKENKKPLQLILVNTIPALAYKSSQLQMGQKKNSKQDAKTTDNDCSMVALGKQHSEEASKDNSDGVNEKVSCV
# In short: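 CHO cells stably expressing human HTR2A were plated for 18 h at 37 C, then loaded with calcium dye for 1 h. Compounds were preincubated 5 min at room temperature before DOI (4 nM solution) was added. Kinetic fluorescence was read for 3 min.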
# [18] = target: 5-hydroxytryptamine receptor 2A (Homo sapiens) (UniProt P28223); experiment: 5-hydroxytryptamine receptor 2A (HTR2A) small molecule agonists, cell-based qHTS assay (AID 1963587); note: nearly all actives have a fitted effect of over 30% in size; note: potency is the fitted concentration of half-maximal effect
# In short: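 Kinetic calcium-flux fluorescence (2 min, 1 sec intervals) after compound addition in agonist mode. HTR2A-CHO cells were cultured 18 h, then dye-loaded 1 h at 37 C.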
# [19] = target: Muscarinic acetylcholine receptor M1 (Homo sapiens) (UniProt P11229); experiment: Cholinergic receptor muscarinic 1 (CHRM1) small molecule agonists, cell-based qHTS assay (AID 1963589); note: nearly all actives have a fitted effect of over 35% in size; note: potency is the fitted concentration of half-maximal effect
# Muscarinic acetylcholine receptor M1 (Homo sapiens), sequence (P11229 whole entry, looked up): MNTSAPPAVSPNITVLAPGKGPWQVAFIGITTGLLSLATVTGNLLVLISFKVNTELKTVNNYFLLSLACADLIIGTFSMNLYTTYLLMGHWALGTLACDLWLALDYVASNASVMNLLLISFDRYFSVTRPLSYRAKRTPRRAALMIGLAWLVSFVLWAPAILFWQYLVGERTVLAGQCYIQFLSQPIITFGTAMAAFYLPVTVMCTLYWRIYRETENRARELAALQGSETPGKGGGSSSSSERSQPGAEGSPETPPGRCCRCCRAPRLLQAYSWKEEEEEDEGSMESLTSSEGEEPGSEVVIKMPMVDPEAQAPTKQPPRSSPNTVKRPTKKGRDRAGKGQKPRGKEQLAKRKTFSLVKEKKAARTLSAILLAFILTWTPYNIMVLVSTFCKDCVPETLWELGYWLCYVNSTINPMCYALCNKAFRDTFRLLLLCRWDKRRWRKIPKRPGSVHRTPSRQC
# In short: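 qHTS, 15-point titration, 3 independent runs: compounds pin-transferred onto dye-loaded CHRM1-CHO cells (human M1), calcium fluorescence followed every second to detect agonism.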
# [20] = target: Muscarinic acetylcholine receptor M1 (Homo sapiens) (UniProt P11229); experiment: Cholinergic receptor muscarinic 1 (CHRM1) small molecule antagonists, cell-based qHTS assay (AID 1963588); note: potency is the fitted concentration of half-maximal effect; nearly all actives have a fitted effect of over 40% in size
# In short: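 Compounds were tested at 15 concentrations in three independent runs. Dye-loaded CHRM1-CHO cells were exposed 5 min at room temperature before stimulation by acetylcholine added at 50nM. Intracellular calcium was read kinetically on FDSS for 3 min.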
structure (smiles),measurement,setting,value
CN1C(=O)CN=C(c2ccccc2)c2cc([N+](=O)[O-])ccc21,Potency,[1],inactive
same,Potency,[2],inactive
same,Potency,[3],inactive
same,Potency,[4],inactive
same,Potency,[5],inactive
same,Potency,[6],inactive
same,Potency,[7],inactive
same,Potency,[8],inactive
same,Potency,[9],inactive
same,Potency,[10],inactive
same,Potency,[11],inactive
same,Potency,[12],inactive
same,Potency,[13],inactive
same,Potency,[14],inactive
same,Potency,[15],inactive
same,Potency,[16],inactive
ClCCCCl,Potency,[1],inactive
same,Potency,[2],inactive
same,Potency,[3],inactive
same,Potency,[4],inactive
same,Potency,[5],inactive
same,Potency,[6],inactive
same,Potency,[7],inactive
same,Potency,[8],inactive
same,Potency,[9],inactive
same,Potency,[10],inactive
same,Potency,[17],inactive
same,Potency,[18],inactive
same,Potency,[19],inactive
same,Potency,[12],inactive
same,Potency,[13],inactive
same,Potency,[14],inactive
same,Potency,[15],inactive
same,Potency,[16],inactive
Cc1ccc2c(c1)C1CN(C)CCC1N2 (stereo not given),"activity change, negative = cytotoxicity",[1],-10.1% [at 19 µM]
same,"activity, positive = activation",[2],-3.42% [at 19 µM]
same,activity change,[3],"1.2% [at 11.8 µM, active compounds read high]"
same,activation,[4],-0.319% [at 15.8 µM]
same,activation,[5],-0.508% [at 11.8 µM]
same,activation,[6],3.07% [at 13.5 µM]
same,activation,[7],-0.463% [at 13.6 µM]
same,"activity change, negative = cytotoxicity",[8],-1.76% [at 13.5 µM]
same,"activity change, negative = cytotoxicity",[9],-8.73% [at 13.5 µM]
same,"activity change, negative = cytotoxicity",[10],13.5% [at 13.5 µM]
same,activation,[11],0% [at 13.5 µM]
same,Potency,[18],0.165 µM (active)
same,activation,[19],-0.313% [at 15.8 µM]
same,activation,[12],-1.75% [at 19 µM]
same,"activity change, negative = inhibition",[13],-7.6% [at 18.9 µM]
same,"activity change, negative = inhibition",[14],-2.7% [at 19 µM]
same,activation,[15],-2.85% [at 19 µM]
same,"activity change, negative = inhibition",[16],-2.92% [at 18.9 µM]
C=CCC1=C(C)[C@@H](OC(=O)[C@@H]2[C@@H](C=C(C)C)C2(C)C)CC1=O,Potency,[1],inactive
same,Potency,[2],61.1 µM (active)
same,Potency,[3],inactive
same,Potency,[4],inactive
same,Potency,[5],inactive
same,Potency,[6],inactive
same,Potency,[7],inactive
same,Potency,[8],inactive
same,Potency,[9],inactive
same,Potency,[10],inactive
same,Potency,[17],inactive
same,Potency,[18],inactive
same,Potency,[20],16.8 µM (active)
same,Potency,[19],inactive
same,Potency,[15],inactive
C=CC(=O)[O][Sn]([CH2]CCC)([CH2]CCC)[CH2]CCC,Potency,[1],969 nM (active)
same,Potency,[2],1.37 µM (active)
same,Potency,[3],5.49 µM (active)
same,Potency,[4],19.5 µM (active)
same,Potency,[5],38.9 µM (active)
same,Potency,[6],inactive
same,Potency,[7],inactive
same,Potency,[8],5.13 µM (active)
same,Potency,[9],8.14 µM (active)
same,Potency,[10],1.62 µM (active)
same,Potency,[17],3.75 µM (active)
same,Potency,[18],12.3 µM (active)
same,Potency,[19],11 µM (active)
same,Potency,[14],969 nM (active)
same,Potency,[15],inactive
same,Potency,[16],2.43 µM (active)
CC(C(O)c1ccccc1)N(C)C/C=C/c1ccccc1 (stereo not given),Potency,[1],inactive
same,Potency,[2],inactive
same,Potency,[3],inactive
same,Potency,[4],inactive
same,Potency,[5],inactive
same,Potency,[6],inactive
same,Potency,[7],inactive
same,Potency,[8],inactive
same,Potency,[9],inactive
same,Potency,[10],inactive
same,Potency,[11],inactive
same,Potency,[18],inactive
same,Potency,[19],inactive
same,Potency,[13],inactive
same,Potency,[15],inactive
same,Potency,[16],inactive
C[C@@H](Oc1ccc(Cl)cc1Cl)C(=O)O,Potency,[1],inactive
same,Potency,[2],inactive
same,Potency,[3],inactive
same,Potency,[4],inactive
same,Potency,[5],inactive
same,Potency,[6],inactive
same,Potency,[7],inactive
same,Potency,[8],inactive
same,Potency,[9],inactive
same,Potency,[10],inactive
same,Potency,[17],inactive
same,Potency,[18],inactive
same,Potency,[19],inactive
same,Potency,[14],inactive
same,Potency,[15],inactive
same,Potency,[16],inactive
CCCCOC(=O)[C@@H](C)Oc1ccc(Oc2ccc(C#N)cc2F)cc1,Potency,[1],inactive
same,Potency,[2],inactive
same,Potency,[3],inactive
same,Potency,[4],inactive
same,Potency,[5],inactive
same,Potency,[6],inactive
same,Potency,[7],inactive
same,Potency,[8],inactive
same,Potency,[9],inactive
same,Potency,[10],inactive
same,Potency,[17],inactive
same,Potency,[18],inactive
same,Potency,[20],1.66 µM (active)
same,Potency,[14],inactive
same,Potency,[15],inactive
